Measurements reported in PubChem BioAssay (Tox21).
Results filed as inconclusive are left out. Where a call stands in place of a potency, no number is given. The source made the active and inactive calls. Calls follow the shape of the dose curve; as a rule, active = well fitted activation curve with a large enough effect in the repeat runs; inconclusive = weak or mixed curves; inactive = flat fitted curve, though single readings scatter.

biological target: Nuclear receptor subfamily 1 group I member 2 (Homo sapiens) (UniProt O75469); test: Human pregnane X receptor (PXR) activation by small molecules, qHTS assay (AID 1346985); details: DPX-2 HepG2 CYP3A4-luciferase, 24 h; series mostly up to 38.3 µM; also: nearly all actives have a fitted effect of over 40% in size
Source text: National Center for Advancing Translational Sciences [NCATS]
NIH Chemical Genomics Center [NCGC]
U.S. Environmental Protection Agency [EPA]
National Institutes of Environmental Health Sciences [NIEHS]
National Toxicology Program [NTP]
The Pregnane X receptor (PXR), a ligand activated nuclear receptor plays a critical role in the regulation of genes involved in drug metabolism and transporters. Activation of PXR may be involved in the unwanted adverse drug-drug interactions. […] Therefore, identification of compounds with the potential for PXR activation can be of importance in improving the efficacy of drugs with less toxicity and avoiding drug-drug interactions.
DPX-2 (Puracyp, Inc.) cell lines, used for screening against human PXR activation has HepG2 cells co-transfected with a PXR response element and a luciferase construct containing CYP3A4 promoter. Increase in luciferase activity can be used to identify the compounds that activate the PXR pathway.
DPX-2 cells were dispensed at 2,000 cells per well in 5uL of assay medium into white, solid-bottom 1536-well plates using a Multidrop Combi dispenser (Thermo Scientific). The assay plates were incubated at 37C for 5hr before transferring 23nL of test compounds dissolved in DMSO and positive control via Pintool station (Wako). The assay plates were incubated at 37C for 24hr. Then 5ul One-Glo assay reagent (Promega) was added to each plate by a Flying Reagent Dispenser (FRD, Aurora Discovery) and following 30 min incubation at room temperature, luciferase activity was quantified on a ViewLux plate reader (Perkin Elmer).
Potency is read from the fitted curve at half-maximal effect.

Compound | Potency
CC(=O)Oc1ccc(C2(c3ccc(OC(C)=O)cc3)C(=O)Nc3ccccc32)cc1 | inactive
CC1=C(/C=C/C(C)=C/C=C/C(C)=C/C(=O)Nc2ccc(O)cc2)C(C)(C)CCC1 | inactive
CCCCOc1ccc(C(=O)CCN2CCCCC2)cc1 | inactive
O[C@@H](c1cc(C(F)(F)F)nc2c(C(F)(F)F)cccc12)[C@H]1CCCCN1 | inactive
O=C1OC(OC(=O)c2cccnc2Nc2cccc(C(F)(F)F)c2)c2ccccc21 (configuration not stated) | inactive
CNC(=O)c1cc(Oc2ccc(NC(=O)Nc3ccc(Cl)c(C(F)(F)F)c3)cc2)ccn1 | inactive
N[C@@H](CSSC[C@H](N)C(=O)O)C(=O)O | inactive
NC(=O)C(=O)N/N=C/c1ccc([N+](=O)[O-])o1 | inactive
Cc1cccc(C)c1NC(=O)CN1CCN(CCCC(c2ccc(F)cc2)c2ccc(F)cc2)CC1 | inactive
CCOC(=O)[C@@](C)(N)Cc1ccc(O)c(O)c1 | inactive
CCN(CC)CCSC(=O)C(c1ccccc1)c1ccccc1 | inactive
COc1ccccc1OCCNCC(O)COc1cccc2[nH]c3ccccc3c12 (configuration not stated) | 22.4 µM (active)
CC(C)N=C(N)/N=C(\N)Nc1ccc(Cl)cc1 | inactive
CO[C@H]1C=CO[C@@]2(C)Oc3c(C)c(O)c4c(O)c(cc(O)c4c3C2=O)NC(=O)/C(C)=C\C=C/[C@H](C)[C@H](O)[C@@H](C)[C@@H](O)[C@@H](C)[C@H](OC(C)=O)[C@@H]1C | inactive
CN(Cc1cc(Br)cc(Br)c1N)C1CCCCC1 | 8.91 µM (active)
CCCSS/C(CCO)=C(\C)N(C=O)Cc1cnc(C)nc1N | inactive
C=C(c1ccc(C(=O)O)cc1)c1cc2c(cc1C)C(C)(C)CCC2(C)C | inactive
C[C@@]12C(=O)OC(=O)[C@]1(C)C1CCC2O1 | 0.794 µM (active)
CCCN(CCc1cccs1)[C@H]1CCc2c(O)cccc2C1 | inactive
S=P(N1CC1)(N1CC1)N1CC1 | inactive
Nc1ncnc2c1ncn2[C@@H]1O[C@H](COP(=O)(O)O)[C@@H](O)[C@H]1O | inactive
CCCCN(CCCC)CCC(O)c1cc2c(Cl)cc(Cl)cc2c2cc(C(F)(F)F)ccc12 (configuration not stated) | inactive
CCCCCCCCCCCCCCNCCO | inactive
CCCCCCCC/C=C\CCCCCCCC(=O)NCc1ccc(O)c(OC)c1 | inactive
CCN(CC)CCCN(c1ccccc1)C1Cc2ccccc2C1 | 5.01 µM (active)
C/C=C/C=N/NC(=O)c1ccncc1 | inactive
COCC(=O)O[C@]1(CCN(C)CCCc2nc3ccccc3[nH]2)CCc2cc(F)ccc2[C@@H]1C(C)C | inactive
